KB-3-1 cytotox = kills parental KB-3-1 adenocarcinoma cells | KB-3-1 viability, CellTiter-Glo ATP luminescence, 72 h | Potency, µM (doses to about 46.1 µM), usual class: cytotoxic | 400,000 compounds, 1.4% hits | AID 1347075; note: potency is the fitted concentration of half-maximal effect; nearly all actives have a fitted effect of over 60% in size
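Cells are dispensed, compounds pinned in, plates held at 37 °C for 72 h, then CellTiter-Glo is added and luminescence read after 10 minutes. Cell line: parental KB-3-1 in phenol-red-free DMEM, 10% FBS.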
IL-1B inflam inh = blocks inflammasome-driven IL-1 beta release; THP-1 LPS/ATP IL-1B secretion, AlphaLISA, 16 h; hits give low values; activity change, % at 57.5 µM; 360,000 compounds, 4.7% hits; AID 743279; in the data active = activity change below about -50%; inconclusive = mostly about -30% to -49%
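THP-1 cells pretreated 1 hr with compounds (up to 57.5 uM final), then stimulated with LPS (250 ng/mL final) plus ATP (1.25 mM final); secreted IL-1B measured by AlphaLISA after 16 hr, decreased signal indicating inhibition.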
HT1080 IDH1KD tx = toxicity to HT-1080 IDH1 knockdown cells (counter line). Potency, µM (top dose mostly 46.1 µM), for inactives: at the highest dose activity, negative = toxicity, usual class: cytotoxic. HT-1080 IDH1 knockdown viability, ATP luminescence, 48 h. 360,000 compounds, 2% hits;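 note: potency is the fitted concentration of half-maximal effect; 0% = DMSO wells and -100% = cell-free medium wells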
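After a 2 h attachment period, IDH1KD HT-1080 cells took pin-transferred compound for 48 h at 37 °C; ATP-based luminescence after 10 min room-temperature reagent incubation reported viability.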
HT1080NT lethal = kills 2HG-producing HT-1080-NT fibrosarcoma cells; HT-1080-NT fibrosarcoma viability, CellTiter-Glo ATP luminescence, 48 h; 360,000 compounds, 1.6% hits; Potency, µM (highest dose often 46.1 µM), without a hit: at the highest dose activity, negative = less viability, most hits filed as cytotoxic; AID 686970;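 note: NT is the 2HG producing partner of a matched IDH1 knockdown line; potency is the fitted concentration of half-maximal effect; 0% = DMSO-treated cells and -100% = media-only wells without cells; nearly all actives have a fitted effect of over 55% in size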
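Viability by CellTiter-Glo luminescence after 48 h compound exposure at 37C of HT-1080-NT cells (750/well, RPMI, 5% FBS). % activity scaled between DMSO wells and medium-only wells, then curve-fitted and categorized by curve class.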
KB-V1 cytotox = kills drug-selected multidrug resistant KB-V1 cells. 400,000 compounds, 3.4% hits. AID 1347076. Potency, µM (titrated, usually from 46.1 µM), most hits filed as cytotoxic. KB-V1 MDR cells viability, CellTiter-Glo, 72 h; note: potency is the fitted concentration of half-maximal effect; nearly all actives have a fitted effect of over 60% in size
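Cells of the MDR subline KB-V1 are plated, dosed with compound at multiple concentrations, and incubated 72 h at 37 degrees C; CellTiter-Glo is then added and luminescence read after 10 min.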
Starred values were filed as active, the others as inactive; i = inactive; ? = inconclusive; nt = not tested or not shown. The list is not random: actives were taken first. Their share in the collection is about 8.8%. Unless noted, calls come from the whole dose curve; as a rule, active = well fitted curve in the direction sought with a large enough effect; inconclusive = small, poorly fitted or top-dose-only effect, or another doubt; inactive = no such curve, though single readings can be large; an effect the other way counts as inactive or inconclusive. Unless noted, % is set by controls: 0 for no effect and ±100 for the full control effect.

SMILES	KB-3-1 cytotox	IL-1B inflam inh	HT1080 IDH1KD tx	HT1080NT lethal	KB-V1 cytotox
Fc1ccc(-c2csc(/C=C/c3ccc4c(c3)OCO4)n2)cc1	i	12	7%	3%	i
O=C(Nc1ccc(Cl)cc1F)c1cnc2sc(N3CCOCC3)nn2c1=O	i	nt	nt	nt	i
Cc1cc(C)c(Cn2ncn(-c3ccc(Br)cc3)c2=O)c(C)c1	i	22	8%	-3%	i
COC(=O)c1c(C)[nH]c(C(=O)C(C)OC(=O)C2=NNC(=O)CC2)c1C (stereo not drawn)	?	6	-7%	-2%	5.8µM*
c1c2c(cc3sc(N4CCOCC4)nc13)OCO2	i	?	?	-22%	i
COc1ccc(-c2cn[nH]c2-c2ccc(OCC(=O)NN)cc2O)cc1OC	i	23	-25%	?	i
N#C/C(=C\c1ccc(O)c(Br)c1)C(=O)NCc1ccccc1	i	28	-29%	-23%	i
COc1ccc(Cl)cc1NC(=O)CCc1c(C)nc2c(c1C)c(=O)n(C)c(=O)n2C	i	nt	nt	nt	?
O=[N+]([O-])c1cc(Cl)c(Cl)c(Cl)c1Cl	i	-93*	20%	0%	i
CN1CCN(c2ccc(-c3cccc(NC(=O)COc4ccc(Cl)cc4)c3)nn2)CC1	?	-70*	-12%	0%	i
COc1ccc(S(=O)(=O)N2CCCC2CNC(=O)C(=O)Nc2ccc(C)cc2)cc1 (stereo not drawn)	i	-23	2%	-5%	i
O=C(OCCc1ccccc1)c1cc(O)c(O)c(O)c1	i	38	-22%	-14%	i
COc1ccc(N(C(=O)c2ccccc2C)S(=O)(=O)c2cccs2)cc1	0.82µM*	80	0.92µM*	0.92µM*	1.3µM*
COc1ccc(CCNC(=O)CN(c2ccc(C)cc2)S(=O)(=O)c2c(C)noc2C)cc1OC	i	-4	2%	2%	i
COc1cc(C(=O)OCCc2cc3ccccc3c(=O)o2)cc(OC)c1OC	4.6µM*	56	7.3µM*	8.2µM*	?
CCn1c(SCC(=O)Nc2ccccc2)nc2nc3c(cc2c1=O)COC(C)(C)C3	i	-1	-1%	2%	i
CN(CC(=O)Nc1ccccc1Cl)C(=O)CSc1nnc(N)s1	i	5	1%	4%	i
CCOC(=O)c1c[nH]n(-c2ccc(C)cc2)c1=O	i	29	19%	14%	?
CCOC(=O)C1=C(CSc2nc(-c3ccccc3)ccc2C#N)OC(N)=C(C#N)C1c1ccc(OC)cc1 (stereo not drawn)	i	30	-2%	4%	i
O=C(CN1C(=O)NC2(CCCC2)C1=O)NC(c1ccccc1)c1ccccc1	?	-82*	-10%	-3%	i
CC(=O)Oc1ccc(C(=O)Nc2cc(C)ccc2NC(=O)COc2ccccc2)cc1	i	0	10%	0%	16µM*
Cc1cccc(COCC(Cc2ccccc2)N2CCN(C(=O)c3cc(Cl)cc(Cl)c3)CCC2=O)c1 (stereo not drawn)	?	-64*	?	?	i
CCCC(=O)N1CCN(c2ccc(NC(=O)c3ccc(OCC)c([N+](=O)[O-])c3)cc2)CC1	i	5	-16%	-16%	12µM*
COc1ccc(NC(=O)C[C@H]2C(=O)N(c3ccc(Br)cc3)C[C@@H]2CSC)cc1	i	-20	-29%	-20%	i
CC[n+]1c(/C=C/C=C/N(C(C)=O)c2ccccc2)sc2cc(OC)ccc21	3.3µM*	-117*	?	?	13µM*
SMILES	KB-3-1 cytotox	IL-1B inflam inh	HT1080 IDH1KD tx	HT1080NT lethal	KB-V1 cytotox
CCOC(=O)c1c2c3c(cccc3[nH]c1=O)C(=O)c1ccccc1-2	i	-6	12%	9%	i
COc1ccc(NC(=O)c2ccc(NC(=O)c3ccco3)cc2)c(OC)c1	?	-50*	4%	7%	i
O=C(c1ccc(Cl)c(Cl)c1)N1CCC(=O)N(C(COCc2cccc(C(F)(F)F)c2)Cc2ccccc2)CC1 (stereo not drawn)	?	-86*	?	?	?
O=C(NCc1ccccc1)c1cccc2c(-c3cccnc3)coc12	i	-28	-14%	0%	i
CCc1ccccc1Nc1nn2c(=O)c3ccc(C(=O)NCc4ccc(C)cc4)cc3nc2s1	2.9µM*	nt	nt	nt	i
CC(=O)Oc1ccccc1Cn1c(C)c(C(=O)NCCC#N)sc1=O	i	27	7%	19%	i
C1CCCCCC(NCCN2CCNCC2)CCCCC1	16µM*	?	18µM*	21µM*	?
CC(=O)c1c(NCCc2ccccc2)nc(=S)n(-c2ccccc2)c1C	i	-101*	-12%	-15%	?
CCOC(=O)C1CCCN(C(=O)c2cc(-c3ccc(C)cc3)nc3ccccc23)C1 (stereo not drawn)	i	36	-1%	-13%	12µM*
COc1ccccc1N(CC(=O)Nc1ccc2c(c1)OCO2)S(=O)(=O)c1ccc(C)cc1	i	nt	nt	nt	i
COC(=O)c1cccc(N2CCCC2=O)c1	i	-10	1%	0%	i
CCc1nonc1NC(=O)c1oc2ccccc2c1C	i	-5	12%	5%	i
CCC(C)N(C(=O)c1csnn1)C(C(=O)NC1CCCC1)c1c(F)cccc1Cl (stereo not drawn)	i	-12	6%	12%	?
Cc1ccccc1NC(=O)N1CCCC(c2nc(-c3ccc(F)cc3)no2)C1 (stereo not drawn)	i	12	-29%	-13%	15µM*
COc1cccc(CNC(=O)CCCN2C(=O)CSc3c2c(C)nn3-c2ccccc2)c1	i	nt	nt	nt	i
CNS(=O)(=O)c1cn(CC(=O)N2CCN(c3ccccc3F)CC2)cc1S(=O)(=O)NC	i	nt	nt	nt	i
Cc1cc(C(=O)Cn2ncc(Cl)c(Cl)c2=O)c(C)n1CC(F)(F)F	?	-99*	5.8µM*	8.2µM*	?
CC1(c2ccc3ccccc3c2)CCC(=O)O1 (stereo not drawn)	i	-9	21%	9%	i
O=C(N1CCOCC1)N1c2ccccc2Sc2ccccc21	i	-10	14µM*	?	?
Cc1nn(-c2ccccc2)c2sc(C(=O)NNC(=O)COc3cccc4ccccc34)cc12	?	2	8%	2%	18µM*

Screens (PubChem)
